# What was measured:
# [1] = target: Ephrin type-A receptor 4 (Homo sapiens) (UniProt P54764); conditions: at 1 µM
# [2] = target: Ephrin type-A receptor 4 (Homo sapiens) (UniProt P54764); conditions: at 10 µM
# [3] = target: Ephrin type-A receptor 5 (Homo sapiens) (UniProt P54756); conditions: at 1 µM
# [4] = target: T1, Ephrin type-A receptor 8 (Homo sapiens) (UniProt P29322); conditions: at 10 µM
# T1 sequence (whole entry): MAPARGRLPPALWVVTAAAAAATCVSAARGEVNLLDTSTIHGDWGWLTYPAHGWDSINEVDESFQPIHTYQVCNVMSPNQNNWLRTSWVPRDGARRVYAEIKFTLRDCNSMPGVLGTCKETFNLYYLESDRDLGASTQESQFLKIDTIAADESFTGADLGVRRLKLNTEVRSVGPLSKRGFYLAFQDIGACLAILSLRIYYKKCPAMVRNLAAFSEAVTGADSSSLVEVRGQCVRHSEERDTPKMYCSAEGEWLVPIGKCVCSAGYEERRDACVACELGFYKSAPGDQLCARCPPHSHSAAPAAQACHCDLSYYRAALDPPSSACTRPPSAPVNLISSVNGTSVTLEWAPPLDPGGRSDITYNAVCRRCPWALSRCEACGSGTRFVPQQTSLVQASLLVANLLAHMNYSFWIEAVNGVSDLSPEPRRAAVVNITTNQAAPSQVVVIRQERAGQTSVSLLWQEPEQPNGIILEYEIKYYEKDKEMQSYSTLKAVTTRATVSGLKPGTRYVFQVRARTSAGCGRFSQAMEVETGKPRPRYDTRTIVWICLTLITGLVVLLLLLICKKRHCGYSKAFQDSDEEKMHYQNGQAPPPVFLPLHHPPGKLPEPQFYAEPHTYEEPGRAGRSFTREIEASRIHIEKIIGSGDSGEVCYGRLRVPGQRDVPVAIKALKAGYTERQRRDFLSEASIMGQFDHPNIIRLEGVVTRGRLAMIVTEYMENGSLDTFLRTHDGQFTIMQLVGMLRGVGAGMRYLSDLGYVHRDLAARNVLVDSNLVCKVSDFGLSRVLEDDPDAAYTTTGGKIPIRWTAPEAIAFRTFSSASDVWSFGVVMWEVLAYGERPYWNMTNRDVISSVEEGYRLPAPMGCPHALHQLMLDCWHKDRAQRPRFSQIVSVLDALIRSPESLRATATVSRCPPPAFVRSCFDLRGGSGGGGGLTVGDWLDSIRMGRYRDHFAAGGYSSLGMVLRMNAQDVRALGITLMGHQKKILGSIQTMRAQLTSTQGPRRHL
# [5] = target: T2, Ephrin type-B receptor 1 (Homo sapiens) (UniProt P54762); conditions: at 1 µM
# T2 sequence (whole entry): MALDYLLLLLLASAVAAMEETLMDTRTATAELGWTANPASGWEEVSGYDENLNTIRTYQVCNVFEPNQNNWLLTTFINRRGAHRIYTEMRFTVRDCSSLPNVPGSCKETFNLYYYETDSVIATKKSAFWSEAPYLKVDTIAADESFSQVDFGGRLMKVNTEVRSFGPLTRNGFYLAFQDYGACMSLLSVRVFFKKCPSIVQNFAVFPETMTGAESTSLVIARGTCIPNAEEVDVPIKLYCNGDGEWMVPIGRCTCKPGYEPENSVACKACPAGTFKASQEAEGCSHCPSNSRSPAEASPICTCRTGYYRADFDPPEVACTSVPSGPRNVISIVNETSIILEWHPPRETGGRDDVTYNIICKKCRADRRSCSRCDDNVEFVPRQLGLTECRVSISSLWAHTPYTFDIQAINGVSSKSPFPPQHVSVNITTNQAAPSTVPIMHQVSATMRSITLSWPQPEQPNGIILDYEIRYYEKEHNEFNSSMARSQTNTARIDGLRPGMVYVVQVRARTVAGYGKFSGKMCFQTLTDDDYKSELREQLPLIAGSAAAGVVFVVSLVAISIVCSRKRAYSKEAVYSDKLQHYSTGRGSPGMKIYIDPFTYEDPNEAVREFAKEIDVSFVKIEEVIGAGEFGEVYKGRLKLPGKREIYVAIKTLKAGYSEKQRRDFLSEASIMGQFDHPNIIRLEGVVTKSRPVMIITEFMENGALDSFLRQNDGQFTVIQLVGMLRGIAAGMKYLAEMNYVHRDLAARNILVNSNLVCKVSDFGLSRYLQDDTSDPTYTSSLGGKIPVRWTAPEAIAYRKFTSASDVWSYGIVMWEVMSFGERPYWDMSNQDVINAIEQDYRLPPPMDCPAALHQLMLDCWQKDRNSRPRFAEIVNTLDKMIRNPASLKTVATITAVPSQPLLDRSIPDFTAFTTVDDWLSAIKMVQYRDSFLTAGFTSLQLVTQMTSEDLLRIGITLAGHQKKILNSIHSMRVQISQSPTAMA
# [6] = target: T2, Ephrin type-B receptor 1 (Homo sapiens); conditions: at 10 µM
# [7] = target: T3, Ephrin type-B receptor 2 (Homo sapiens) (UniProt P29323); conditions: at 1 µM
# T3 sequence (whole entry): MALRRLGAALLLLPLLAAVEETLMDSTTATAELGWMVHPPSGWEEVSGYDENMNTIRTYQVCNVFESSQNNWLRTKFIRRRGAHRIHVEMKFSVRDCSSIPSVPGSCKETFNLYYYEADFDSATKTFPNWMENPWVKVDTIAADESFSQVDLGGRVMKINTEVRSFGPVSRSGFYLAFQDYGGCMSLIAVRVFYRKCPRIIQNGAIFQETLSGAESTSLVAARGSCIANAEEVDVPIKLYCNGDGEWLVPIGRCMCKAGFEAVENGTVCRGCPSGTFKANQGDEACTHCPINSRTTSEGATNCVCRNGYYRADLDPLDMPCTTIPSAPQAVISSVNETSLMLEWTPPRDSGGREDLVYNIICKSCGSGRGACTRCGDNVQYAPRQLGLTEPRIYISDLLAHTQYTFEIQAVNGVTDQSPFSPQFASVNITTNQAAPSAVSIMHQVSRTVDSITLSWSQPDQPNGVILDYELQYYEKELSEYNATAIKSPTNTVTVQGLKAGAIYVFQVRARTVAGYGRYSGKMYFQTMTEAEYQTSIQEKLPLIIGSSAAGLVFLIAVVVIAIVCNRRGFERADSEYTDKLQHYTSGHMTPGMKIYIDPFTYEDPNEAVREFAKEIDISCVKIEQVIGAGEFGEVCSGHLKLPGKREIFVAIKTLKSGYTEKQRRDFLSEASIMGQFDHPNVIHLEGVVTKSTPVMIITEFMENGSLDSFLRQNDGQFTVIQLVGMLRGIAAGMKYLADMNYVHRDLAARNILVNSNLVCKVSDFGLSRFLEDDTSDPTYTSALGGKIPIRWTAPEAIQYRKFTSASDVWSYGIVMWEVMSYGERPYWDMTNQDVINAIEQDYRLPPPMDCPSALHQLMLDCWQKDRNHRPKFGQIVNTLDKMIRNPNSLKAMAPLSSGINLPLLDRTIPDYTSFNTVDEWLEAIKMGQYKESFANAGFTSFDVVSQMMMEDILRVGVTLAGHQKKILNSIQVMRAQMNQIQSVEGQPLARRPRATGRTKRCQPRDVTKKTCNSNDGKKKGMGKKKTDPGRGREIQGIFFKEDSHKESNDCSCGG
# [8] = target: T3, Ephrin type-B receptor 2 (Homo sapiens); conditions: at 10 µM
# [9] = target: T4, Ephrin type-B receptor 3 (Homo sapiens) (UniProt P54753); conditions: at 1 µM
# T4 sequence (whole entry): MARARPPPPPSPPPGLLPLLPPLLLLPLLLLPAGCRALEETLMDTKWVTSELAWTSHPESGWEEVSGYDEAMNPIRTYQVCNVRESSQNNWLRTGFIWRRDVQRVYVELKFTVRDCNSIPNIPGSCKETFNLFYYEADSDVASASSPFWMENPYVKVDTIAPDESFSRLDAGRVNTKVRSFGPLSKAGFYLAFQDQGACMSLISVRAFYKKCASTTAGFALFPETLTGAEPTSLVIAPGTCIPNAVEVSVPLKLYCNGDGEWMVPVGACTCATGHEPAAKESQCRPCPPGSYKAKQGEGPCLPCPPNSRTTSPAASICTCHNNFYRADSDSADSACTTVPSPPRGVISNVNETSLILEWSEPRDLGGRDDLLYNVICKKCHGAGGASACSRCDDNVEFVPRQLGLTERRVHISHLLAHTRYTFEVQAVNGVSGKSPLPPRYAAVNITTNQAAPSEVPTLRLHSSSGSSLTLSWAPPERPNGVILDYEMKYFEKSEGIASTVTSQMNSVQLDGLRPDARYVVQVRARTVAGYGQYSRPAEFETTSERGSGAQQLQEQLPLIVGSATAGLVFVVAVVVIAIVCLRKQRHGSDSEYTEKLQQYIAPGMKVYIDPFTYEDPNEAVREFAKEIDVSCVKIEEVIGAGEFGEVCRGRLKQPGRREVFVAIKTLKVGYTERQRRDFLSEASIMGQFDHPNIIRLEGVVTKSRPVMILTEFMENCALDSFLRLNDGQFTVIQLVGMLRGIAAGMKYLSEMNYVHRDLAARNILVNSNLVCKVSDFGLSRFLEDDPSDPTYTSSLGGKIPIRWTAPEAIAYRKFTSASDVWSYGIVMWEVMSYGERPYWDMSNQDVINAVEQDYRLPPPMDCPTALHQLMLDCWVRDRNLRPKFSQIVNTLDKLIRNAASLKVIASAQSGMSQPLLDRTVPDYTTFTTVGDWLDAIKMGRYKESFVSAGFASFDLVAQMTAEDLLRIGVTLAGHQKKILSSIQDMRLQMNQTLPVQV
# [10] = target: T4, Ephrin type-B receptor 3 (Homo sapiens); conditions: at 10 µM
# [11] = target: T5, Ephrin type-B receptor 4 (Homo sapiens) (UniProt P54760); conditions: at 1 µM
# T5 sequence (whole entry): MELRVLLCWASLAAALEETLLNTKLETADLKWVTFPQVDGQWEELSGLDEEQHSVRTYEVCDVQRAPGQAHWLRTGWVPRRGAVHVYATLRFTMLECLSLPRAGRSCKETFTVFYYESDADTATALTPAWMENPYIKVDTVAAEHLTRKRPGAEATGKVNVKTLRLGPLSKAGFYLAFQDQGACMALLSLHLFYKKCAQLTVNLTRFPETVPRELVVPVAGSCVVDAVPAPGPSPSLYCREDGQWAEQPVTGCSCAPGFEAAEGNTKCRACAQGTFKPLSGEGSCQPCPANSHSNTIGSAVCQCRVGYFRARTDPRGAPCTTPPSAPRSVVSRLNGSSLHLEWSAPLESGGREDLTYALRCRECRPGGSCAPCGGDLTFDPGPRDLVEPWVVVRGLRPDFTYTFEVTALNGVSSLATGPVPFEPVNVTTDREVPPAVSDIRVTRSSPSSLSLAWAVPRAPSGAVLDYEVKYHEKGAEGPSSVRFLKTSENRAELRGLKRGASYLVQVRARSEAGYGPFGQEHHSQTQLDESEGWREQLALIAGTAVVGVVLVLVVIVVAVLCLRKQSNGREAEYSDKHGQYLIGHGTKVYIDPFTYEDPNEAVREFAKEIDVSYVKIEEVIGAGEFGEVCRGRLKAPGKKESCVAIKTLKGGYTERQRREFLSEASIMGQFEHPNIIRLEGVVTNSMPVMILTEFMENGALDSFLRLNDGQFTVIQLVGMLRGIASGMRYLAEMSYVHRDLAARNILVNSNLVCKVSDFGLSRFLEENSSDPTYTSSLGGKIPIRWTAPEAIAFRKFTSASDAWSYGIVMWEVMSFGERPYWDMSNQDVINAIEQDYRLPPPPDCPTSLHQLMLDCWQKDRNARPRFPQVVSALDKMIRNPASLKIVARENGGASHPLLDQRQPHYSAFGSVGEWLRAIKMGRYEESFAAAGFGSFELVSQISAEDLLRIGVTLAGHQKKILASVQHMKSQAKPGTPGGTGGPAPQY
# [12] = target: T5, Ephrin type-B receptor 4 (Homo sapiens); conditions: at 10 µM
# [13] = target: Receptor tyrosine-protein kinase erbB-4 (Homo sapiens) (UniProt Q15303); conditions: at 1 µM
# [14] = target: Receptor tyrosine-protein kinase erbB-4 (Homo sapiens) (UniProt Q15303); conditions: at 10 µM
# [15] = target: Focal adhesion kinase 1 (Homo sapiens) (UniProt Q05397); conditions: at 1 µM
# Chain of Focal adhesion kinase 1 (Homo sapiens) (Q05397 2-1052 limits assumed): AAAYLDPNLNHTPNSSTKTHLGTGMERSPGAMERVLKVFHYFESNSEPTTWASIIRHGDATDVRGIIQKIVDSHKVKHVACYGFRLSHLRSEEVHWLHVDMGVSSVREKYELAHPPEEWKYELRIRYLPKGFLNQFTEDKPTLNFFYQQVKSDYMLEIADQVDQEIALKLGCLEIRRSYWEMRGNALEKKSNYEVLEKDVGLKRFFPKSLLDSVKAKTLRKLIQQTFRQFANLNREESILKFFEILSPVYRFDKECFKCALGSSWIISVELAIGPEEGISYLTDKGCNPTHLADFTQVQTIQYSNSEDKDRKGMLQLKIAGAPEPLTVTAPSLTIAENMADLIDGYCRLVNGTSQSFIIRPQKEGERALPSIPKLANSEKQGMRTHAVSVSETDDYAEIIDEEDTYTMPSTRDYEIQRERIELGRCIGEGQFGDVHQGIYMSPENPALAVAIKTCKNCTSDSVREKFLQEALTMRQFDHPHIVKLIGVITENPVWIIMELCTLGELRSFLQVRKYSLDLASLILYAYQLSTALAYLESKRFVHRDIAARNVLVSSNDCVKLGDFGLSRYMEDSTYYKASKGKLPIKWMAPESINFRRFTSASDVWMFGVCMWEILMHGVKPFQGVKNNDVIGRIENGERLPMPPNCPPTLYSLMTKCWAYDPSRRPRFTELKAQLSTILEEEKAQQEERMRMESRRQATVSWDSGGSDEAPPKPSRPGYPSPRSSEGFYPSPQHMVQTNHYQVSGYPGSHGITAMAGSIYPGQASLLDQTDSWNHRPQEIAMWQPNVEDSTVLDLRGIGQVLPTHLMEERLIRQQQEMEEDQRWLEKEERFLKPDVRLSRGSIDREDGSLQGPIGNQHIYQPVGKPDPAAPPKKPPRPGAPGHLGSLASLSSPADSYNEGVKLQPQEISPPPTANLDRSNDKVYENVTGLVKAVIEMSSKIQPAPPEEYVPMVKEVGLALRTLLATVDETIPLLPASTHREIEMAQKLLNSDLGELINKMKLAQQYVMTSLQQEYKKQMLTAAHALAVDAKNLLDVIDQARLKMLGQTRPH
# Chain of Receptor tyrosine-protein kinase erbB-4 (Homo sapiens) (Q15303 whole entry): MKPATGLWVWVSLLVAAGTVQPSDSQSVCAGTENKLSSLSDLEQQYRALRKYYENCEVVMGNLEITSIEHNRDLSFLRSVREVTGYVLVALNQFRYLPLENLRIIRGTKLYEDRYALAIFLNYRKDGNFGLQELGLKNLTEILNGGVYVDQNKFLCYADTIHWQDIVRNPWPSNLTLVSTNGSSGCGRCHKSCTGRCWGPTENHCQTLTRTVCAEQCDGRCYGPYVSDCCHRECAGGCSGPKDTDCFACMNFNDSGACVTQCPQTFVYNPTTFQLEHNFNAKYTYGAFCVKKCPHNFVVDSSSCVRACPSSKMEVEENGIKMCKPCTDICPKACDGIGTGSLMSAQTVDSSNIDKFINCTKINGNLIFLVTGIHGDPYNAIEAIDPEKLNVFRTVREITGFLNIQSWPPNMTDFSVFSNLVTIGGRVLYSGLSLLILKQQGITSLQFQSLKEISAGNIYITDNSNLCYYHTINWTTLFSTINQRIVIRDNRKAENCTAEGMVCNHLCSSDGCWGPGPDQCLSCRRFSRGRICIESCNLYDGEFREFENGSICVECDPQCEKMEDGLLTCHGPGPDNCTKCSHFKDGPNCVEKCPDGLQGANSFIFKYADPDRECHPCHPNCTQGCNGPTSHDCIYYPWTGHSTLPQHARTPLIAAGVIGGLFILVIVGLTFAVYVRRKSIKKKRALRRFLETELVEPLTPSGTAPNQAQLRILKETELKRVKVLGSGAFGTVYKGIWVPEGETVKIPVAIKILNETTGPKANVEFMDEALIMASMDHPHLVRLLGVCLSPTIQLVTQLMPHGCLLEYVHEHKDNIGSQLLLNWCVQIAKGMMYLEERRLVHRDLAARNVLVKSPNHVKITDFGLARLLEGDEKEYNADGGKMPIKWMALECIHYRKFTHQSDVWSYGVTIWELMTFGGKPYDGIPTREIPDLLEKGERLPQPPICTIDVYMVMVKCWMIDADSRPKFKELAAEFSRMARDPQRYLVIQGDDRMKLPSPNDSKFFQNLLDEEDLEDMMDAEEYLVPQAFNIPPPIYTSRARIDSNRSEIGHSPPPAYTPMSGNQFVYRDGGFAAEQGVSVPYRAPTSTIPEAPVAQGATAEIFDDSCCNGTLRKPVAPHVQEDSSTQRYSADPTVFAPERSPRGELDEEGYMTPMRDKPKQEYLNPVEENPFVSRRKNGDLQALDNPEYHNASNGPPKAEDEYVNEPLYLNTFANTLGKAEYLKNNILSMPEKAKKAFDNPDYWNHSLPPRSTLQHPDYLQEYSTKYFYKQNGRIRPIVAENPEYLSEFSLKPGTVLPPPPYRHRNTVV
# Chain of Ephrin type-A receptor 4 (Homo sapiens) (P54764 whole entry): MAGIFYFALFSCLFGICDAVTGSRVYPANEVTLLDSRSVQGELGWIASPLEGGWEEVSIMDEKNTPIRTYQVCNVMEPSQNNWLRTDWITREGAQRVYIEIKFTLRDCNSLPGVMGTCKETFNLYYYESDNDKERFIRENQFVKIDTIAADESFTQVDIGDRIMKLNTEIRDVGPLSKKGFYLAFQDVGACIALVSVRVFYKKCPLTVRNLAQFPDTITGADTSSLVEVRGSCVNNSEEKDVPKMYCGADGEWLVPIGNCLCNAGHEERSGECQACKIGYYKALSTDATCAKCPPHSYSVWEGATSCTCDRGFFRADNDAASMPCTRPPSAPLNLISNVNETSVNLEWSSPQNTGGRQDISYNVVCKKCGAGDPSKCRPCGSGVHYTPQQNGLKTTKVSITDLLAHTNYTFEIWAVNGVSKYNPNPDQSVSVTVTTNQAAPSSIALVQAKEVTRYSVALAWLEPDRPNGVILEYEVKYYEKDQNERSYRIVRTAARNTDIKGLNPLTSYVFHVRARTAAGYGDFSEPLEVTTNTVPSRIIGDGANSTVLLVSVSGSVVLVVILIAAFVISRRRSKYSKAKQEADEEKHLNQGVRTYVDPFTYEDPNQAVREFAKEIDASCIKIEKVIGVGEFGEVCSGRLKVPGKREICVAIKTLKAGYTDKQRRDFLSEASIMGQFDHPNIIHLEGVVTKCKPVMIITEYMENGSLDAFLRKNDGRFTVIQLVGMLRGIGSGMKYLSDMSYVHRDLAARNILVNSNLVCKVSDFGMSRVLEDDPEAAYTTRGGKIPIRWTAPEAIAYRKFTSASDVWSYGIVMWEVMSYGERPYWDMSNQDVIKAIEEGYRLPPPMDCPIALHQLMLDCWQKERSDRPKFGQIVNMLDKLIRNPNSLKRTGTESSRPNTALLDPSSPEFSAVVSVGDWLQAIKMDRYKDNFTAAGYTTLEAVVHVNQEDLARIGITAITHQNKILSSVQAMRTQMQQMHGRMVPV
# Chain of Ephrin type-A receptor 5 (Homo sapiens) (P54756 whole entry): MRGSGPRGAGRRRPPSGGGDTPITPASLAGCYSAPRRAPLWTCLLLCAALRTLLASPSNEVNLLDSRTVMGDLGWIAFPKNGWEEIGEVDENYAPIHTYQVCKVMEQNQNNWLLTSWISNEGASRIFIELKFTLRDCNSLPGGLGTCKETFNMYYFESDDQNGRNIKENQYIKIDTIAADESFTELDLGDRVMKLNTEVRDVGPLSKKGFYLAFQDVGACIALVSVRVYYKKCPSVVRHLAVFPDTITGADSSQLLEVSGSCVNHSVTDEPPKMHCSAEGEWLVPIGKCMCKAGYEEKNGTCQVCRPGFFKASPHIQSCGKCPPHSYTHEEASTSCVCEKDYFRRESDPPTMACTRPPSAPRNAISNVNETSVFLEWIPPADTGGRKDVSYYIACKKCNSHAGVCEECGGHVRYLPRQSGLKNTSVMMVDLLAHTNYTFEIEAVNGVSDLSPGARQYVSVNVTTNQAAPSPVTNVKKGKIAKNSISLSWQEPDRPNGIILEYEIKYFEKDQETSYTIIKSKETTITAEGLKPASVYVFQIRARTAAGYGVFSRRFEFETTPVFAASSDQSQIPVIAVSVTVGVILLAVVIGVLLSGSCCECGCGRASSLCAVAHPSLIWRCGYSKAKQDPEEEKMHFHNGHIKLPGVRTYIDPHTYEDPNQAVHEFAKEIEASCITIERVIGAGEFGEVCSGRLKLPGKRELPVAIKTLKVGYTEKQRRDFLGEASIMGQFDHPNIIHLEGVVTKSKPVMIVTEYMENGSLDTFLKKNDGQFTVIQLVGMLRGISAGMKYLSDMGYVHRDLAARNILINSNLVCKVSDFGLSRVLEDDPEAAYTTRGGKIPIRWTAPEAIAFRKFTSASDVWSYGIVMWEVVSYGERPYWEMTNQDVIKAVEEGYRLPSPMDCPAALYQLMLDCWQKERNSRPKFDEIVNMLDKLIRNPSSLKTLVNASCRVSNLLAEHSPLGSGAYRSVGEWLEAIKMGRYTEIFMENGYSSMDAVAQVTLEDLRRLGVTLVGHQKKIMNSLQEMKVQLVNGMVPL
compound,measurement,setting,value
O=C1Nc2ccc(Br)cc2/C1=C\c1cc2c([nH]1)CCCC2,residual activity,[1],106%
same,residual activity,[2],103%
same,residual activity,[3],110%
same,residual activity,[4],101%
same,residual activity,[5],101%
same,residual activity,[6],107%
same,residual activity,[7],111%
same,residual activity,[8],115%
same,residual activity,[9],114% (inactive)
same,residual activity,[10],117%
same,residual activity,[11],118%
same,residual activity,[12],132%
same,residual activity,[13],109%
same,residual activity,[14],106%
same,residual activity,[15],78%

# — ChEMBL document CHEMBL2218924, “A broad activity screen in support of a chemogenomic map for kinase signalling research and drug discovery” (Biochem J, 2013)
